Screens as filed in PubChem.
Rows were chosen to be rich in hits. Some 3.5% of all compounds tested hit in one or more screens of this group.
FBW7 activator = activators of human E3 ligase FBW7 | AlphaScreen FBW7–phospho-cyclin E peptide binding, activator screen | 650,000 tested, 0.13% active | normalized activity (activation), % at 26.1 µM; in the data active = normalized activity above about 1.9%;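 note: purified mutant Fbw7 with reduced substrate affinity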
TEAD-YAP block = TEAD-YAP interaction inhibition. HEK-TIYL cells, TEAD-Gal4/YAP UAS-luciferase luminescence. inhibition, % at 9.12 µM. 640,000 tested, 1.4% active. AID 1259422; in the data active = inhibition above about 32%;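 note: 0% = median of test compound wells and 100% = reference inhibitor wells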
MITF primary = inhibitors of human MITF | O75030 | AlphaScreen MITF homodimerization, bead proximity signal | inhibition, % at 2.6 µM | 650,000 tested, 0.91% active; in the data active = inhibition above about 50%;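 note: 0% = vehicle wells with protein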
GPR151 activ = activates the human receptor GPR151. activation, % at 11.2 µM. 650,000 tested, 1% active. PathHunter beta-arrestin GPR151 cells, luminescence; in the data active = activation above about 4.9%;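 note: 0% = median of compound wells and 100% = cells with positive control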
Target sequence (Q8TDV0 whole entry, looked up): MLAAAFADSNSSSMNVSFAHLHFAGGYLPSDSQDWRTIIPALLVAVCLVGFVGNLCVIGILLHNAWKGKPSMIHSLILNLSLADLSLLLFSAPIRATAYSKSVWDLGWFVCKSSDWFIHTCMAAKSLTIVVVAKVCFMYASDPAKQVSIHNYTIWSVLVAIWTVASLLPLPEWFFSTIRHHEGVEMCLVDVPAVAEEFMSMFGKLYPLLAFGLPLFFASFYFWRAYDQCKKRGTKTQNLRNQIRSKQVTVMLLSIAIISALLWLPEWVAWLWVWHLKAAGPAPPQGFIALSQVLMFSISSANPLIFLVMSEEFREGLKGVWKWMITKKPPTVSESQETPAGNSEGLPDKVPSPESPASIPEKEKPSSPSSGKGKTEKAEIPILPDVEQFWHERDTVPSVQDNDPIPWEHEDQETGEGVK
Starred values were filed as active, the others as inactive.

SMILES | FBW7 activator | TEAD-YAP block | MITF primary | GPR151 activ
C(=Nc1ccc2c(c1)OCCO2)c1ccc(OC2CSC2)cc1 | 1 | 45* | 11 | 1
O=C(c1ccc2c(c1)OCO2)N1CCCCCC1 | 0 | -1 | 16 | 1
COc1cccc(C(C[N+](=O)[O-])c2c[nH]c3ccccc23)c1 (stereo not given) | 0 | 54* | -12 | 1
CN(C)c1ccc(CN2CCC(C(N)=O)CC2)cc1 | 0 | -16 | 76* | 0
O=C(C1=C(O)C(=O)N(c2nccs2)C1c1cccs1)c1cccs1 (stereo not given) | 0 | -4 | 33 | -1
Nc1c2ccccc2nc2ccccc12 | 1 | 74* | 21 | 0
CCOC(=O)C1CCN(Cc2cc(Cl)c3cccnc3c2O)CC1 | 0 | 72* | 43 | -1
CCCCN1C(=O)NC(=O)/C(=C\c2cnn(-c3ccccc3)c2)C1=O | -1 | -8 | 5 | 0
Cc1csc(N/N=C\c2ccccn2)n1 | -2 | 79* | 16 | -7
O=C(CSc1nnc2c(n1)[nH]c1ccccc12)Nc1ccc(Cl)cn1 | 0 | 57* | 6 | 0
COc1ccc2c(c1)OCC(c1nc3cc(-c4cn[nH]c4)c(F)cc3[nH]1)C2 (stereo not given) | 0 | 84* | -5 | 0
COc1ccc(C(=O)c2sc3nc(C)cc(-c4cccs4)c3c2N)cc1 | 0 | -2 | 2 | 0
CCOc1cccc(N2C(=O)CC(N3CCN(c4ccccn4)CC3)C2=O)c1 (stereo not given) | 0 | 5 | -11 | 0
CCCC(=O)NC(c1ccc(OC)cc1)c1ccc2cccnc2c1O (stereo not given) | -2 | 72* | 50 | 1
COc1ccc(CCNc2cc(C)nc(Oc3ccccc3)n2)cc1 | 0 | 35* | 19 | 3
CC(NC(=O)CN1CCN(c2cccc(Cl)c2)CC1)c1ccccc1 (stereo not given) | 0 | 2 | 0 | 0
NC(=O)c1c(Cl)nc(Cl)c([N+](=O)[O-])c1Cl | 0 | 98* | 5 | -1
CCOC(=O)c1ccc(Oc2nc(NC)nc(OC)n2)cc1 | 1.9* | 0 | 14 | -1
Cc1c(/C=N/Nc2nc3ccccc3[nH]2)c2ccccn2c1C(=O)c1ccncc1 | 0 | 3 | 0 | -2
c1ccc2c(Nc3nc4ncnc(Nc5ccc(N6CCOCC6)cc5)c4[nH]3)nccc2c1 | 0 | 40* | 45 | 0
Cc1ccc(CC(=O)N2CC(=O)Nc3ccccc32)c(C)c1 | 0 | 34* | -12 | -1
Nc1cccc(-c2nc3cc4ccccc4cc3[nH]2)c1 | 0 | 50* | -14 | -8
Cc1c(C(=O)NCCN2CCCCC2C)sc2nc3n(c(=O)c12)CCCCC3 (stereo not given) | 0 | -3 | -5 | 0
CCCCNC(=O)NC(=O)N(C1CCCCC1)S(C)(=O)=O | 0 | -5 | -3 | -1
COc1cc(OC)c(OC)cc1/C=C/C(=O)c1ccc[nH]1 | 0 | -15 | 0 | -2
SMILES | FBW7 activator | TEAD-YAP block | MITF primary | GPR151 activ
CCCCNCCCOc1ccc(OC)cc1 | 0 | -5 | -4 | 0
CCCC(=O)NC(c1ccc(Cl)cc1)c1ccc2cccnc2c1O (stereo not given) | -1 | 88* | 25 | -1
CCN(c1ncnc2c1cnn2C)C1CCCCC1 | 0 | -10 | 1 | 2
O=C(/C=C\c1ccco1)Nc1cc([N+](=O)[O-])ccc1F | 0 | 60* | 10 | 1
O=C(N/N=C/c1ccccn1)c1ccccn1 | -2 | -32 | 48 | -3
CCN(CC)C(=O)CN(c1cc(Cl)ccc1C)S(=O)(=O)c1ccccc1 | 0 | 3 | -5 | -1
COc1cccc(NC(=O)c2oc3ccc4c(c3c2C)C(=O)CC(C)(C)O4)c1 | 0 | 92* | 6 | -11
COc1ccc2cc3c(N)nn(C(=O)c4ccccc4Cl)c3nc2c1 | 0 | 45* | 9 | -2
Cn1c(=O)cc(N2CCCC2)n(Cc2ccc(F)cc2F)c1=O | 0 | 1 | 10 | -1
COc1cc(/C=N/NC(=O)c2cccc(NC(C)=O)c2)cc(Cl)c1O | 0 | 0 | 63* | 0
CN(c1ccccc1)S(=O)(=O)c1ccc(C(=O)Oc2ccc3c(c2)OCO3)cc1 | 0 | -6 | -1 | -1
Cc1ccccc1NS(=O)(=O)c1ccc2c3c(cccc13)C(=O)N2 | 0 | -7 | -13 | 2
CCc1ccc(C2C3=C(Nc4c2c(=O)[nH]c(=O)n4CCOC)c2ccccc2C3=O)cc1 (stereo not given) | 0 | 43* | -4 | -1
CCOc1ncnc2c1sc1nc(N3CCOCC3)c3c(c12)CC(C)(C)OC3 | 0 | -11 | -9 | 0
O=C1CCCN1CCn1cnc2c(NCc3nc4ccccc4[nH]3)nc(Nc3ncccn3)nc21 | 0 | 7 | -2 | 3
OCc1ccc(-c2cnn3c(N4CCOCC4)ccnc23)cc1 | 0 | 42* | 20 | 1
CCN(CC)C(=O)C1CCCN(c2nc(NCCc3ccc(OC)cc3)c3ncn(-c4ccsc4)c3n2)C1 (stereo not given) | 0 | 33* | -4 | -1
CCOc1ccc(-n2nc(C(=O)Nc3cnc4ccccc4c3)c3ccccc3c2=O)cc1 | 0 | 2 | 2 | -2
OCC1CCCCN1Cc1cc(Cl)c2cccnc2c1O (stereo not given) (tested in a mixture with another compound) | 0 | 76* | 66* | 0
CC(=O)c1cccc(-c2nc(NCc3ccccc3)c3ncn(C(C)C)c3n2)c1 | 0 | 10 | -4 | 0
CC(C)(C)N1C(=O)c2ccc(C(=O)Nc3cccc(O)c3)cc2C1=O | 0 | 89* | 5 | 0
Cc1ccc(O)c(/C=N/NC(=O)C2C(=O)NCC2c2ccccc2)c1 (stereo not given) | -1 | 17 | 5 | -1
COc1cc(C2C(C#N)=C(N)N(c3ccc(Br)cc3)C3=C2C(=O)CC(C)(C)C3)cc(OC)c1OC (stereo not given) | 0 | 41* | 3 | 1
Cc1ccc(C(=O)C[n+]2cc(-c3ccc(C)cc3)n3c2CCCCC3)cc1 | 0 | 86* | 10 | -1
COc1ccccc1-n1c(C)cc(/C=C2\C(=N)N3N=CSC3=NC2=O)c1C | 0 | 75* | 20 | 1
SMILES | FBW7 activator | TEAD-YAP block | MITF primary | GPR151 activ
CCOc1ccc(-c2csc(/C(C#N)=C/c3ccc(N(C)C)cc3)n2)cc1 | 0 | 7 | 0 | -1
O=C(CSc1nnc2c(n1)[nH]c1ccccc12)Nc1ccccc1F | 0 | -19 | 0 | -1
CCN(CC)c1ccc2cc(C(=O)Nc3cccc(C)c3)c(=O)oc2c1 | 0 | -25 | 15 | -2
Cc1ccc(S(=O)(=O)n2cnc3cc(C)c(C)cc32)cc1 | 0 | -6 | 12 | 0
COc1ccc(C(=O)N2CCN(CCNC(=O)C(=O)Nc3ccccc3)CC2)cc1 | 0 | -10 | -15 | -1
COc1ccc(OC)c(/C=C2\NC(=S)N(c3ccccc3)C2=O)c1 | 0 | 4 | 5 | 2
COc1cccc(C2=CC(c3cc(OC)ccc3OC)n3nnnc3N2)c1 (stereo not given) | 0 | 50* | 10 | -2
NC(=O)c1ccc(Nc2nccc(-c3ccccc3)n2)cc1 | 1 | 23 | -12 | -4
CC1=CC(C)(C)N2C(=O)C(=O)c3cc(OC(=O)c4ccccc4F)cc1c32 | 0 | 45* | 5 | 0
